Laboratory results as given in PubChem BioAssay (EPA / NIEHS).
Activity calls are given as the source filed them. How the source made its calls: active means hit-call score of the fitted dose curve at least 0.9, where 1 is the maximum; inactive means score below 0.9.

Experiments:
[1] = BSK_hDFCGF_SRB: Viability Assessment in the BioMAP Diversity Plus: hDFCGF Assay (AID 2283061); conditions: primary human foreskin fibroblasts;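 further: cells exposed to compound for 24 h before the read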
Outline: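 Readout is SRB absorbance at 560 nm, reflecting total protein in parallel cultures of human foreskin fibroblasts harvested 24 h after chemical dosing. Activity was fitted bidirectionally relative to DMSO.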

[2] = read-out: TIMP metallopeptidase inhibitor 1 (TIMP1), TIMP1 (gene 7076); assay: BSK_hDFCGF_TIMP1: BioMAP Diversity Plus: hDFCGF Assay for TIMP metallopeptidase inhibitor 1 (TIMP1) Biomarker Activity (AID 2283062); conditions: primary human foreskin fibroblasts; actives raise or lower the signal
Outline: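 Human skin fibroblasts (primary), hDFCGF system; compound exposure 24 h; TIMP-1 by ELISA; bidirectional fit vs DMSO negative control; overt cytotoxicity by SRB in parallel wells.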

[3] = read-out: Monokine induced gamma interferon (MIG), CXCL9 (gene 4283); assay: BSK_hDFCGF_MIG: BioMAP Diversity Plus: hDFCGF Assay for Monokine induced gamma interferon (MIG) Biomarker Activity (AID 2283063); conditions: primary human foreskin fibroblasts; actives raise or lower the signal
Outline: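 Chemicals were added to primary human foreskin fibroblast cultures, which were sampled 24 h later. MIG levels were then quantified by ELISA and responses fitted in both directions relative to DMSO.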

[4] = read-out: Matrix Metallopeptidase 1 (MMP1), MMP1 (gene 4312); assay: BSK_hDFCGF_MMP1: BioMAP Diversity Plus: hDFCGF Assay for Matrix Metallopeptidase 1 (MMP1) Biomarker Activity (AID 2283064); conditions: primary human foreskin fibroblasts; actives raise or lower the signal
Outline: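 Primary human foreskin fibroblasts exposed to chemicals for 24 h; MMP1 measured by ELISA. Cytotoxicity tracked by SRB staining in parallel cultures; bidirectional fit relative to DMSO.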

[5] = read-out: Vascular cell adhesion molecule 1 (VCAM1), VCAM1 (gene 7412); assay: BSK_hDFCGF_VCAM1: BioMAP Diversity Plus: hDFCGF Assay for Vascular cell adhesion molecule 1 (VCAM1) Biomarker Activity (AID 2283065); conditions: primary human foreskin fibroblasts; actives raise or lower the signal;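 on AC50: VCAM-1 protein level quantified by ELISA after 24 h chemical exposure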
Outline: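 Human foreskin fibroblast primary cells, chemical exposure 24 h; VCAM-1 by ELISA; bidirectional fit, DMSO = negative control/baseline.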

[6] = read-out: Plasminogen activator inhibitor-1 (PAI1), SERPINE1 (gene 5054); assay: BSK_hDFCGF_PAI1: BioMAP Diversity Plus: hDFCGF Assay for Plasminogen activator inhibitor-1 (PAI1) Biomarker Activity (AID 2283066); conditions: primary human foreskin fibroblasts; actives raise or lower the signal
Outline: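 PAI-1 levels, determined by ELISA, served as the endpoint in human foreskin fibroblast cultures exposed to compound for 24 h, with DMSO as baseline.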

[7] = read-out: Intercellular Adhesion Molecule 1 (ICAM1), ICAM1 (gene 3383); assay: BSK_KF3CT_ICAM1: BioMAP Diversity Plus: KF3CT Assay for Intercellular Adhesion Molecule 1 (ICAM1) Biomarker Activity (AID 2283067); conditions: primary human keratinocytes with fibroblasts; actives raise or lower the signal
Outline: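 ICAM-1 levels are measured by ELISA 24 h after dosing a primary human co-culture of keratinocytes and foreskin fibroblasts. Activity in either direction is fitted relative to DMSO vehicle.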

[8] = read-out: Interferon-gamma inducible Protein 10 (IP10), CXCL10 (gene 3627); assay: BSK_KF3CT_IP10: BioMAP Diversity Plus: KF3CT Assay for Interferon-gamma inducible Protein 10 (IP10) Biomarker Activity (AID 2283068); conditions: primary human keratinocytes with fibroblasts; actives raise or lower the signal
Outline: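 In a primary skin co-culture of keratinocytes and fibroblasts, IP-10 is quantified by ELISA at 24 h after dosing. SRB staining of parallel wells monitors overt toxicity. Curves are fitted both directions against DMSO.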

[9] = BSK_KF3CT_SRB: Viability Assessment in the BioMAP Diversity Plus: KF3CT Assay (AID 2283069); conditions: primary human keratinocytes with fibroblasts;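 further: total protein by sulforhodamine B staining as a cytotoxicity measure; read 24 h after compound addition; fitted for both signal gain and loss against DMSO baseline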
Outline: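 Human keratinocyte and foreskin fibroblast co-culture exposed to chemical for 24 h. Total protein measured in parallel cultures by 0.1% sulforhodamine B staining after 10% TCA fixation, read at 560 nm; bidirectional fit relative to DMSO.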

[10] = read-out: Interleukin-1 alpha (IL1a), IL1A (gene 3552); assay: BSK_KF3CT_IL1a: BioMAP Diversity Plus: KF3CT Assay for Interleukin-1 alpha (IL1a) Biomarker Activity (AID 2283070); conditions: primary human keratinocytes with fibroblasts; actives raise or lower the signal
Outline: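 Primary human keratinocyte plus foreskin fibroblast co-culture, dosed and measured at 24 h in 96-well plates. IL-1a level quantified by ELISA; bidirectional fit relative to DMSO.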

[11] = read-out: TIMP metallopeptidase inhibitor 2 (TIMP2), TIMP2 (gene 7077); assay: BSK_KF3CT_TIMP2: BioMAP Diversity Plus: KF3CT Assay for TIMP metallopeptidase inhibitor 2 (TIMP2) Biomarker Activity (AID 2283071); conditions: primary human keratinocytes with fibroblasts; actives raise or lower the signal
Outline: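 Keratinocyte–fibroblast co-culture, 24 h exposure; TIMP-2 ELISA, DMSO-normalised bidirectional fit. Parallel SRB (0.1%, TCA-fixed, 560 nm) total-protein staining gauges cytotoxicity.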

[12] = read-out: C-C motif chemokine 2 (Homo sapiens) (UniProt P13500); assay: BSK_KF3CT_MCP1: BioMAP Diversity Plus: KF3CT Assay for Monocyte Chemoattractant Protein 1 (MCP1/CCL2) Biomarker Activity (AID 2283073); conditions: primary human keratinocytes with fibroblasts; actives raise or lower the signal
Outline: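 ELISA readout of MCP-1 after 24 h chemical dosing of a human skin primary co-culture of keratinocytes and foreskin fibroblasts. Activity was fitted in both directions against DMSO.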

[13] = read-out: Matrix Metallopeptidase 9 (MMP9), MMP9 (gene 4318); assay: BSK_KF3CT_MMP9: BioMAP Diversity Plus: KF3CT Assay for Matrix Metallopeptidase 9 (MMP9) Biomarker Activity (AID 2283074); conditions: primary human keratinocytes with fibroblasts; actives raise or lower the signal;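 on AC50: MMP9 protein level quantified by ELISA in the co-culture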
Outline: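 Human keratinocyte and foreskin fibroblast co-culture exposed to chemicals for 24 h; MMP9 biomarker measured by ELISA, bidirectional fitting relative to DMSO; cytotoxicity tracked by SRB total protein staining in parallel cultures.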

[14] = read-out: urokinase plasminogen activator (uPA), PLAU (gene 5328); assay: BSK_KF3CT_uPA: BioMAP Diversity Plus: KF3CT Assay for urokinase plasminogen activator (uPA) Biomarker Activity (AID 2283075); conditions: primary human keratinocytes with fibroblasts; actives raise or lower the signal
Outline: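 Primary human keratinocyte/foreskin fibroblast co-culture exposed to chemical; uPA measured by ELISA at 24 h. Bidirectional fit versus DMSO, with parallel SRB total-protein staining for cytotoxicity.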

CD40, CD40 (gene 958) = assay: BSK_LPS_CD40: BioMAP Diversity Plus: LPS Assay for CD40 Biomarker Activity (AID 2283076); conditions: primary human HUVEC with PBMC; actives raise or lower the signal
Outline: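 Cells were dosed, incubated 24 h, then assayed for CD40 by ELISA. Gain or loss of signal was analysed relative to DMSO controls. The culture paired human umbilical vein endothelium with peripheral blood mononuclear cells.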

[15] = read-out: E-selectin (Homo sapiens) (UniProt P16581); assay: BSK_LPS_Eselectin: BioMAP Diversity Plus: LPS Assay for Eselectin Biomarker Activity (AID 2283077); conditions: primary human HUVEC with PBMC; actives raise or lower the signal
Outline: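 Primary human vascular co-culture (endothelium plus PBMC) was dosed with chemical, then E-selectin quantified by ELISA at 24 h. Endpoint values derive from bidirectional curve fitting relative to DMSO.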

[16] = read-out: Interleukin-8 (IL8), CXCL8 (gene 3576); assay: BSK_LPS_IL8: BioMAP Diversity Plus: LPS Assay for Interleukin-8 (IL8) Biomarker Activity (AID 2283078); conditions: primary human HUVEC with PBMC; actives raise or lower the signal
Outline: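 Readout is IL-8 by ELISA, taken 24 h after compounds were added to LPS-stimulated endothelial/PBMC co-cultures. Both increases and decreases relative to DMSO control were scored through bidirectional fitting.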

[17] = BSK_LPS_SRB: Viability Assessment in the BioMAP Diversity Plus: LPS Assay (AID 2283079); conditions: primary human HUVEC with PBMC;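 further: total protein by sulforhodamine B absorbance as a cytotoxicity measure; measured one day after compound addition; fitted in both directions against DMSO so loss or gain of signal counts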
Outline: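 Readout is SRB absorbance at 560 nm (0.1% stain, TCA-fixed parallel cultures) as a total-protein cytotoxicity measure. Cells: primary human umbilical vein endothelium plus peripheral blood mononuclear cells, 24 h after chemical exposure; DMSO served as baseline.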

[18] = read-out: Interleukin-1 alpha (IL1a), IL1A (gene 3552); assay: BSK_LPS_IL1a: BioMAP Diversity Plus: LPS Assay for Interleukin-1 alpha (IL1a) Biomarker Activity (AID 2283080); conditions: primary human HUVEC with PBMC; actives raise or lower the signal
Outline: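 ELISA read-out of IL-1 alpha from a human primary vascular co-culture (endothelium plus PBMC) under LPS, sampled 24 hours post-dosing. Activity was fitted in both directions relative to DMSO controls.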

Measured: AC50

Chain of E-selectin (Homo sapiens) (P16581 whole entry, looked up): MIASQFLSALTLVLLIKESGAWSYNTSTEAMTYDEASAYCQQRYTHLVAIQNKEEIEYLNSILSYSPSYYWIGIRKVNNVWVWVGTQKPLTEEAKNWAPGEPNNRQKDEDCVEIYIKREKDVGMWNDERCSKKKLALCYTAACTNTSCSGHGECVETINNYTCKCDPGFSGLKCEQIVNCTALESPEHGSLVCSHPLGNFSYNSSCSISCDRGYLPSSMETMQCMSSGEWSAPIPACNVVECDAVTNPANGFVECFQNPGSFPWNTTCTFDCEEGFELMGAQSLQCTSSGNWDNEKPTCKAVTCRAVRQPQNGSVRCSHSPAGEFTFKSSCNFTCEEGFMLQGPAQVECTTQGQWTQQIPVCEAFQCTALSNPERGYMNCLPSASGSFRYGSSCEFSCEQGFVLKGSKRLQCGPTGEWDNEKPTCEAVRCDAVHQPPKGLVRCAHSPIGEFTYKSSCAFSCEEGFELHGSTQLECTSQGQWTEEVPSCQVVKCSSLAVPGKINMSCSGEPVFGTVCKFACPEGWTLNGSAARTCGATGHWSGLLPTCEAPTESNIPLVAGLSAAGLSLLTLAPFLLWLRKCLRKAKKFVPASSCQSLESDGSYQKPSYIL

NCC(F)(F)C(F)(F)C(F)(F)C(F)(F)C(F)(F)C(F)(F)C(F)(F)F
inactive: all assays above

O=c1c(-c2ccc(O)cc2)coc2cc(O)ccc12
active: [13] 20 µM
inactive: all other assays above

CN(C)C=O
inactive: all assays above

CCOC(=O)CC(O)(CC(=O)OCC)C(=O)OCC
inactive: all assays above

CCCOc1sc(C(=O)N2CCC(c3cc(CN)ccc3F)CC2)c(C)c1Br
active: [1] 6.53 µM | [2] 10.6 µM | [3] 9.21 µM | [4] 10.3 µM | [5] 9.91 µM | [6] 6.22 µM | [7] 10.6 µM | [8] 7.07 µM | [9] 5.28 µM | [10] 10.6 µM | [11] 9.6 µM | [12] 9.27 µM | [13] 5.74 µM | [14] 10.2 µM | CD40, CD40 (gene 958) 7.91 µM | [15] 11.1 µM | [16] 13.6 µM | [17] 5.93 µM | [18] 8.61 µM

Cc1oc(-c2ccccc2)nc1CCOc1ccc(C[C@H](Nc2ccccc2C(=O)c2ccccc2)C(=O)O)cc1
active: [1] 2.42 µM | [2] 3.99 µM | [3] 6.07 µM | [4] 2.05 µM | [5] 3.61 µM | [6] 2.79 µM | [7] 7.43 µM | [8] 2.86 µM | [9] 4.3 µM | [10] 8.87 µM | [11] 9.85 µM | [12] 5.22 µM | [13] 6.66 µM | [14] 7.7 µM | CD40, CD40 (gene 958) 30.2 µM | [15] 30.8 µM | [16] 29.1 µM | [17] 20.6 µM | [18] 20 µM

CC(C)(C)c1cc(C(C)(C)C)c(O)c(C(C)(C)C)c1
active: [1] 32 µM | [2] 31.8 µM | [3] 33.5 µM | [4] 33.1 µM | [5] 31.5 µM | [6] 32.2 µM | [8] 32.8 µM | [13] 36.2 µM
inactive: all other assays above

CC[C@H](c1ccc(O)cc1)[C@@H](CC)c1ccc(O)cc1
inactive: [2]
active: [1] 30.4 µM | [3] 30.6 µM | [4] 31.2 µM | [6] 25 µM | [7] 32.9 µM | [8] 26.5 µM | [9] 32.5 µM | [10] 32 µM | [11] 31.6 µM | [12] 32.7 µM | [13] 19.4 µM | [14] 35 µM | CD40, CD40 (gene 958) 17.4 µM | [15] 33.8 µM | [16] 35.1 µM | [17] 31.5 µM | [18] 31.3 µM

FC(F)(I)C(F)(F)C(F)(F)C(F)(F)C(F)(F)C(F)(F)I
active: [1] 5.33 µM [middle of 5 runs] | [2] 6.72 µM [middle of 5 runs] | [3] 6.07 µM [middle of 5 runs] | [4] 5.8 µM [middle of 5 runs] | [5] 3.81 µM [middle of 5 runs] | [6] 5.44 µM [middle of 5 runs] | [7] 9.2 µM [middle of 5 runs] | [8] 7.76 µM [middle of 5 runs] | [9] 8.99 µM [middle of 5 runs] | [10] 7.77 µM [middle of 5 runs] | [11] 13.2 µM [middle of 5 runs] | [12] 6.01 µM [middle of 5 runs] | [13] 8.17 µM [middle of 5 runs] | [14] 11.7 µM [middle of 5 runs] | [18] 18 µM [middle of 5 runs]

CC1=C(/C=C/C(C)=C/C=C/C(C)=C/C(=O)O)C(C)(C)CCC1
active: [1] 34.5 µM | [2] 31.2 µM | [3] 31.8 µM | [5] 18.5 µM | [6] 20 µM | [7] 30.6 µM | [8] 25.6 µM | [9] 32.8 µM | [10] 33.6 µM | [11] 32.3 µM | [12] 32.4 µM | [13] 32.6 µM | [14] 31.2 µM | CD40, CD40 (gene 958) 4.45 µM | [15] 6.18 µM
inactive: [16] | [17] | [18]

ClC1=C(Cl)C(Cl)(Cl)C(Cl)=C1Cl
active: [1] 12.8 µM | [2] 12.4 µM | [3] 13.6 µM | [4] 13.9 µM | [5] 6.75 µM | [6] 8.9 µM | [7] 9.94 µM | [8] 8.82 µM | [9] 7.42 µM | [10] 7.98 µM | [11] 11.8 µM | [12] 9.19 µM | [13] 9.06 µM | [14] 10.7 µM | CD40, CD40 (gene 958) 10.2 µM | [15] 11.9 µM | [16] 13.9 µM | [17] 11.4 µM | [18] 10.1 µM
